Source: PubChem (National Center for Advancing Translational Sciences (NCATS))
NS1 inh: inhibitors of influenza NS1 protein function; Potency, µM (highest dose often 46.1 µM), inactives show top-dose activity, positive = more growth; hit rate 0.4% among 270,000; AID 2326; also: actives are rising curves; nearly all actives have a fitted effect of over 50% in size
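Compounds were scored for reversing the slow growth caused by influenza A NS1 in S. cerevisiae, measured by optical density at 600 nm. Assay medium contained 2% galactose at pH 6.0; NS1-free yeast of the same strain were the positive control.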
SARS PLP yeast: SARS-CoV PLP inhibition in yeast. Potency, µM (titrated, usually from 32.9 µM), inactives show at the highest dose activity, positive = growth rescue, usual class: activators. AID 485353. S. cerevisiae expressing SARS-CoV PLpro, growth rescue. hit rate 0.19% among 330,000; also: 0% is about no effect; nearly all actives have a fitted effect of over 55% in size
Pf growth 96h: inhibits malaria parasite growth, 96 h; P. falciparum luciferase reporter growth, 96 h; Potency, µM (series often up to 28.7 µM), for inactives: at the highest dose activity change, negative = inhibition, actives largely listed as inhibitors; hit rate 6.9% among 320,000; active = well fitted inhibition curve with a large enough effect; inconclusive = small, poorly fitted or top-dose-only effect, or another doubt; inactive = no such curve, though single readings can be large or run the other way; also: % is scaled to controls: 0 for no effect and ±100 for the full control effect
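Two-generation exposure (96 h) targets delayed-death phenotype. Reporter parasites carrying integrated firefly luciferase, in red cells at 2% hematocrit and 0.05% parasitemia final, kept at 37 C, 5% CO2; luminescence loss indicates inhibition.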
RE007 growth inh: less growth of the S. pombe RE007 Vpr strain. S. pombe RE007 Vpr strain, BacTiter-Glo ATP luminescence, 24 h. Potency, µM (titrated, usually from 92.2 µM), without a hit: top-dose activity change, negative = less growth, most hits filed as inhibitors. hit rate 0.21% among 360,000. AID 651644; active = well fitted falling curve with a large enough effect; inconclusive = small, poorly fitted or top-dose-only effect; inactive = no such curve, though single readings can be large or run the other way; also: % is scaled to controls: 0 for no effect and ±100 for the full control effect; nearly all actives have a fitted effect of over 50% in size
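Fission yeast strain RE007, carrying one chromosomally integrated HIV-1 vpr copy, was seeded at OD 0.01 in PMG+AL medium with 23 nL pinned compound. After 24 h at 30 °C and 99% humidity, viability was read by BacTiter-Glo luminescence.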
Pf growth 48h: P. falciparum growth inhibition at 48 hours (one generation) | P. falciparum luciferase growth in erythrocytes, 48 h | Potency, µM (highest dose often 28.7 µM), for inactives: top-dose activity change, negative = inhibition, hits mostly inhibitors | hit rate 5.9% among 310,000; active = well fitted inhibition curve with a large enough effect; inconclusive = small, poorly fitted or top-dose-only effect, or another doubt; inactive = no such curve, though single readings can be large or run the other way; also: % is scaled to controls: 0 for no effect and ±100 for the full control effect
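In quantitative HTS format, infected erythrocytes bearing luciferase-reporter parasites were treated for a single generation at 37 C. Luminescence after adding detection reagent served as the growth measure.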
* marks the source's active call; other numbers are inactive results; ? = inconclusive; nt = not tested or not shown; [ ] = another dose, or the depositor's remark. Rows were chosen to be rich in hits. Some 9.5% of all compounds tested hit in one or more screens of this group. Unless noted, calls follow the shape of the full dose curve. Potency is read from the fitted curve at half-maximal effect.

SMILES | NS1 inh | SARS PLP yeast | Pf growth 96h | RE007 growth inh | Pf growth 48h
COc1ccc(C)cc1COC(=O)c1[nH]c(C)c(C(C)=O)c1C | -19.4% | -0.3% | 11.7µM* | -13.8% | ?
COc1ccccc1N1CCN(C(=O)c2ccc(Cl)c(S(=O)(=O)N3CCOCC3)c2)CC1 | 3.9% | -6.1% | 10.2% | -3.2% | ?
O=C(NC1C2CC3CC(C2)CC1C3)C1CCCCC1 (stereo not given) | -9.0% | -0.8% | -17.7% | 5.0% | 35.0%
O=C(N/N=C/C(Cl)=C/c1ccccc1)c1ccccc1F | -31.6% | -7.1% | ? | -1.5% | -34.8%
Nc1cc(=O)[nH]c(SCC(=O)Nc2cccc(S(=O)(=O)N3CCCCC3)c2)n1 | nt | -0.4% | nt | -2.1% | nt
Cc1cccc(COc2coc(CN3CCN(C(=O)c4ccco4)CC3)cc2=O)c1 | nt | -8.1% | 11.7µM* | 0.0% | ?
CS(=O)(=O)N(Cc1ccccc1)c1ccc(C(=O)Nc2ccccc2Sc2ccccc2)cc1 | 9.5% | 6.7% | 14.7µM* | 0.0% | 11.7µM*
CCc1cccc2sc(N3CCN(C(=O)c4ccc([N+](=O)[O-])o4)CC3)nc12 | nt | 5.8% | 0.522µM* | -17.6% | 0.657µM*
CCNC(=S)N1N=C2c3ccccc3CCC2C1c1ccc(F)cc1 (stereo not given) | 1.1% | -0.2% | 2.62µM* | -3.2% | 7.38µM*
COc1ccc(N(C)C(=O)c2cc3c(s2)-c2ccccc2S(=O)(=O)C3)cc1 | -5.4% | -0.4% | ? | -4.1% | 2.94µM*
COc1ccc(/C=C2\SC(=Nc3ccccc3OC)NC2=O)cc1 | -62.3% | -16.1% | 34.3% | -21.6% | 0.329µM*
COc1ccc2cc3cc(C(=O)NCCCN4CCC(C)CC4)oc3nc2c1 | 1.3% | 1.7% | -30.6% | -11.7% | ?
O=C(CCC(=O)N1CCOc2ccccc21)NCc1cccnc1 | -3.9% | 3.4% | 6.0% | 5.1% | 5.9%
COc1ccc(-c2csc(Nc3cccc(C)n3)n2)cc1 | 2.1% | -4.1% | ? | 3.8% | 146.2%
C=Cc1ccc(Cn2c(C)c(C(=O)NCc3ccccc3C(F)(F)F)sc2=O)cc1 | nt | nt | nt | 6.0%[18.4 µM] | nt
CCOC(=O)c1ccccc1NC(=O)COC(=O)c1cc([N+](=O)[O-])ccc1N1CCOCC1 | nt | -1.3% | ? | 0.8% | ?
Cc1ccc(NC2=CC(=O)C(=O)c3ccccc32)c(C)c1 | nt | -7.3% | 0.586µM* | 2.9% | 0.828µM*
COc1ccc([N+](=O)[O-])cc1NC(=O)Cc1ccc(Cl)cc1 | 1.0% | -14.7% | 10.4µM* | 4.7% | -11.7%
COc1cccc(-c2ccc(NC(=O)C3CCCN(Cc4nccn4C)C3)cc2)c1 (stereo not given) | -13.1% | -2.5% | 13.1µM* | -2.0% | ?
CCCOc1ccc(-c2nc(C#N)c(N3CCC(C(N)=O)CC3)o2)cc1 | 3.3% | 1.0% | 10.4µM* | 0.2% | -2.0%
CC(C)(C)NC(=O)C1Cc2ccccc2CN1 (stereo not given) | nt | 0.0% | 25.3% | 2.3% | ?
CC(=O)c1cccc(NCC(=O)Nc2cc(S(=O)(=O)N3CCCCC3)ccc2C)c1 | 8.7% | -1.4% | 10.4µM* | -0.4% | ?
CCN(C(=O)c1ccc2c(=O)n3c(nc2c1)CCCCC3)c1ccc(F)cc1 | 0.7% | 0.3% | ? | 7.9% | 0.2%
Cc1ccc(C)n1-c1nnc(N2CCC(C(=O)NCCCN3CCN(C)CC3)CC2)s1 | 11.1% | 3.6% | ? | 8.9% | -4.1%
COc1cc(N(C)C)ccc1[C@]1(O)C(=O)N(C)c2ccc(Br)cc21 | nt | nt | nt | -0.3% | nt
O=c1c2c(-c3ccccc3)csc2ncn1/N=C/c1cccc([N+](=O)[O-])c1O | nt | -20.6% | 94.2% | -25.3% | -5.2%
O=C(N/N=C/c1cccnc1)/C(=C\c1cccs1)NC(=O)c1ccccc1 | 6.2% | -3.6% | ? | -16.8% | -7.0%
CCOC(=O)c1cccc(C2=CC(=O)C[C@H](c3ccc(OC)c(OC)c3)C2)c1 | nt | -4.8% | ? | -17.4% | 10.4µM*
